Screens (PubChem)
GPR151 activ = activators of human GPR151 | activation, % at 11.2 µM | Q8TDV0 | 650,000 tested, 1% active | PathHunter beta-arrestin GPR151 cells, luminescence; in the data active means activation above about 4.9%;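 further: 0% = median of compound wells and 100% = cells with positive control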
Target sequence (Q8TDV0 whole entry, looked up): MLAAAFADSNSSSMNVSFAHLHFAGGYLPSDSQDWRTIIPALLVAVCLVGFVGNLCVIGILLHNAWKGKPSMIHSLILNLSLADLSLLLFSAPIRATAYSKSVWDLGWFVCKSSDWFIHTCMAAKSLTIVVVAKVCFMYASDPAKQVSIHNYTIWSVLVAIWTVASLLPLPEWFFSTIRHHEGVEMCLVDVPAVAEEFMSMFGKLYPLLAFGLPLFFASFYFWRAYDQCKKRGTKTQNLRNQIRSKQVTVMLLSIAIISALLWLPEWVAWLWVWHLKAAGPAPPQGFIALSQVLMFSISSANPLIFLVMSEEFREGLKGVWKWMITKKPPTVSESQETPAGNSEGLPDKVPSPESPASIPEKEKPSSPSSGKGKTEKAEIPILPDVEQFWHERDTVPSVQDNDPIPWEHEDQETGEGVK
FBW7 act = activators of human E3 ligase FBW7; AID 1259310; normalized activity (activation), % at 26.1 µM; 650,000 tested, 0.13% active; AlphaScreen FBW7–phospho-cyclin E peptide binding, activator screen; in the data active means normalized activity above about 1.9%;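 further: purified mutant Fbw7 with reduced substrate affinity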
MITF primary = inhibitors of human MITF. inhibition, % at 2.6 µM. AlphaScreen MITF homodimerization, bead proximity signal. 650,000 tested, 0.91% active. AID 1259374. O75030; in the data active means inhibition above about 50%;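 further: 0% = vehicle wells with protein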
TEAD-YAP inh = TEAD-YAP interaction inhibition | inhibition, % at 9.12 µM | AID 1259422 | HEK-TIYL cells, TEAD-Gal4/YAP UAS-luciferase luminescence | 640,000 tested, 1.4% active; in the data active means inhibition above about 32%;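 further: 0% = median of test compound wells and 100% = reference inhibitor wells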
Active calls of the source: *. This is a sample that favours compounds with a hit; in the whole collection about 3.5% have one here.

SMILES	GPR151 activ	FBW7 act	MITF primary	TEAD-YAP inh
O=C(/C=C/Nc1ccc(Br)cc1Cl)c1ccco1	-4	0	11	94*
CCCCN1C(=O)c2cccc3c(NC(=O)c4ccc(C#N)cc4)ccc1c23	-2	0	13	48*
Cc1ccccc1CNC(=O)CN(c1cc(C(F)(F)F)ccc1Cl)S(C)(=O)=O	0	0	3	-17
COc1ccccc1C1NC(=S)NC(C)=C1C(=O)c1ccccc1 (configuration not stated)	2	0	9	3
O=[N+]([O-])c1ccc(N2CCN(S(=O)(=O)c3cccs3)CC2)cc1N1CCCCC1	0	0	-2	-3
Oc1c(C=Nc2ccc(I)cc2)sc2ccccc12	0	0	10	14
Cc1ccccc1-n1c(SCC(=O)Nc2nccs2)nnc1-c1cccnc1	1	0	3	62*
COC(=O)c1ccc(CN2CC3(C)CC2CC(C)(C)C3)cc1 (configuration not stated)	1	0	-23	-4
CN=c1scc(-c2ccccc2)n1/N=C/c1ccsc1	-2	0	29	99*
COc1cc(OC)cc(C(=O)N/N=C(\C)CC(=O)NCc2ccco2)c1	-1	1	-8	51*
COc1cccc(C2=CC(c3ccc(OC)cc3OC)n3ncnc3N2)c1 (configuration not stated)	-1	0	3	40*
C=CCN=c1scc(-c2ccco2)n1/N=C/c1cccs1	1	-1	22	34*
CCOC(=O)c1[nH]c(C)c(C(=O)Nc2ccc(OC)cc2)c1C	-1	0	-1	-4
COc1cccc(Nc2cc(N3CCCCC3C)c3noc4c3c2C(=O)c2ccccc2-4)c1 (configuration not stated)	-1	-1	69*	6
CC(C)n1cc(-c2ccc3ccccc3n2)cn1	-9	0	0	82*
COc1cccc(CNC(=O)CN2C(=S)NC(C)(C)CC2C)c1 (configuration not stated)	1	0	7	2
N#CC1=C(N)N(c2ccccc2)S(=O)(=O)c2cc([N+](=O)[O-])ccc21	-1	0	14	56*
COC(=O)c1ccc(C2C3(C#N)C(N)=NC(OC)(OC)C23C#N)cc1 (configuration not stated)	-1	0	13	4
COc1ccc(NC(=O)C(=O)N/N=C/c2ccc(O)c(OC)c2)cc1	0	25*	-65	14
CCCCSC1=C(C#N)C(=O)NC(C)(C)S1	2	0	12	1
O[C@H]1[C@H](O)[C@@H](O)[C@@H]2O[C@@H]2[C@@H]1O	-1	0	9	-7
CNC(=O)c1ccccc1Nc1cc(Nc2ccc(N3CCOCC3)cc2OC)ncc1C	-1	0	13	44*
COc1ccc(OC)c(C(=O)c2oc3ccc(Br)cc3c2N)c1	-1	0	12	49*
NC(=O)c1cc2ccccc2oc1=Nc1cc(C(F)(F)F)ccc1Cl	2	0	-6	6
O=C(CSc1ncccc1C(=O)O)c1ccc2c(c1)OCCO2	0	0	0	34*
SMILES	GPR151 activ	FBW7 act	MITF primary	TEAD-YAP inh
C=C1/C(=C\C=C2/CCCC3(C)[C@@H]([C@H](C)CCCC(C)(C)O)CC[C@@H]23)C[C@@H](O)C[C@@H]1O (some centres not stated)	0	0	-2	37*
CC(=O)c1ccc(NC(=O)c2noc3c2CCc2ccccc2-3)cc1	-1	0	-3	-15
COc1cccc(OCc2nc3cc(-c4cn[nH]c4C)ccc3c(=O)[nH]2)c1	-1	0	26	56*
C1=Nc2ccccc2SC(c2cccnc2)=C1	-11	0	-4	86*
Clc1cnc(Nc2ccc(-n3cnc(N4CCOCC4)n3)cc2)nc1-c1cn[nH]c1	-1	0	0	55*
Cc1cc([N+](=O)[O-])ccc1N=Cc1c(O)[nH]c2ccccc12	0	0	3	-19
COc1cccc(/C=C2\C(=O)ON=C2C)c1OCc1ccccc1Cl	0	0	74*	-17
COc1cc(-c2cnn3ccc(Nc4ccccc4)nc23)cc(OC)c1OC	1	0	18	47*
COc1ccc(CCNc2cc(C)nc(Nc3cc(OC)c(OC)c(OC)c3)n2)cc1	2	0	1	36*
CCOC(=O)c1c(NC(=O)/C=C/C(N)=O)sc(C)c1C	1	0	6	45*
O=S(=O)(c1ccc(N2CCC(CNc3ncccn3)CC2)cc1)N1CCCC1	1	0	-4	24
O=C(NCCCN1CCc2ccccc2C1)Nc1ccc(Br)cc1	0	3.1*	-10	-15
Cc1ccc(C)c(NC(=O)CN(C)S(=O)(=O)c2cnc[nH]2)c1	0	0	4	1
CCc1ccc(NC(=S)N2CCC(NC(=O)C3CC3)CC2)cc1	1	1	-1	-38
CCOC(=O)c1[nH]c(C)c(C(=O)Nc2ccc(OC)cc2OC)c1C	1	0	6	44*
Cc1oc2c(c1C(=O)NCC1CCCO1)C(=O)c1ccccc1C2=O (configuration not stated)	-2	0	11	77*
O=C(O)c1cc(N2C(=O)/C(=C\c3ccco3)SC2=S)ccc1O	1	0	81*	-3
COc1cc(O)ccc1/C=N/NC(=O)c1ccccc1	-1	0	-7	-45
O=C(NC1CC1)c1csc(Nc2cccnc2)n1	1	0	8	7
COc1ccccc1OCCN1CCCCC1	-1	0	27	10
CC(C)N1CCN(Cc2ccc(OCc3ccccc3)cc2)CC1CCO (configuration not stated)	-1	0	9	-3
CC1Sc2sc(=O)sc2SC(C)(C)C1=O (configuration not stated)	0	0	0	-2
COc1ccc2c(c1)N(C)/C(=C1/S/C(=N\c3ncn[nH]3)N(C)C1=O)S2	3	0	1	1
COc1cc(C)c(/C=C2/C(=O)NC(=O)N(Cc3ccco3)C2=O)cc1C	2	0	52*	-7
Cc1nnc(NN=C(Cc2ccccc2)Cc2ccccc2)[nH]c1=O	2	0	29	1
SMILES	GPR151 activ	FBW7 act	MITF primary	TEAD-YAP inh
CCC(C)(C)NC(=O)C(OC(=O)c1ccco1)c1ccc(OC)cc1 (configuration not stated)	1	0	12	-5
Nc1cccc(-c2cnc3ccc(NC4CCOCC4)nn23)c1	0	0	4	4
Cc1nn2c(=O)c3c4c(sc3nc2c2ccccc12)CCCC4	0	0	2	52*
COC(=O)c1ccc(Cl)c(NS(=O)(=O)c2ccc(C)cc2)c1	-2	1	12	57*
FC(F)(F)c1cc(Cn2c3ccccc3c3nc4ccccc4nc32)cc(C(F)(F)F)c1	-1	2.4*	-3	4
c1ccc(-c2csc(Nc3nc4cc5c(cc4s3)OCO5)n2)nc1	-2	-2	62*	90*
CCOc1ccc(/C=C/C(=O)Nc2ncc(Cc3ccc(C)cc3)s2)cc1	1	0	-3	3
CCCNc1ncnc2nc(N3CCOCC3)[nH]c12	-2	0	1	9
CCOc1ccc(OCC(=O)Nc2ccc(OC)cc2[N+](=O)[O-])cc1	-1	0	13	11
CCCCN(C)c1nnc(NC(=O)NCc2ccccc2)s1	3	0	1	58*
COc1cccc(C2=CC(c3ccccc3OC(F)F)n3ncnc3N2)c1 (configuration not stated)	-1	0	6	52*
